Assay results reported in PubChem BioAssay (EPA / NIEHS).
Calls of active or inactive are those of the source. How the source made its calls: active means hit-call score of the fitted dose curve at least 0.9, where 1 is the maximum; inactive means score below 0.9.

Assays:
[1] = ATG_CRE_CIS: Attagene CIS-FACTORIAL HepG2 Assay for human cAMP Responsive Element (CRE) binding protein 3 (AID 2282926); conditions: HepG2 CRE cis-reporter, Attagene multiplexed mRNA; actives raise or lower the signal
Method in brief: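 Endogenous CRE-binding activity in HepG2 is reported through a cis-regulated transfected reporter. Following a day of exposure, mRNA levels are determined by reverse transcription PCR and fluorescent fragment analysis; fits run in both directions versus DMSO.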

[2] = ATG_CMV_CIS: Attagene CIS-FACTORIAL HepG2 Assay for human CMV (Internal Marker) (AID 2282928); conditions: HepG2 CMV promoter reporter, transcription factor profiling; actives raise or lower the signal;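 further: endpoint acts as a background internal control marker rather than a target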
Method in brief: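 Cell system: HepG2, transiently transfected multiple reporter units under cis promoters. Exposure: 24 h. Detection: RT-PCR, FAM labeling, HpaI digestion, capillary electrophoresis. Analysis: bidirectional, DMSO baseline.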

[3] = ATG_DR4_LXR_CIS: Attagene CIS-FACTORIAL HepG2 Assay for human Liver X Receptor (LXR), DR4 submotif (AID 2282929); conditions: HepG2 Attagene DR4 cis-reporter, mRNA transcription; actives raise or lower the signal
Method in brief: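 HepG2 cells were transiently transfected with multiple cis-regulated reporter units and dosed for 24 hours. The DR4 reporter mRNA was quantified by RT-PCR, 6-FAM labelling and capillary electrophoresis. Bidirectional fits used DMSO as baseline.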

[4] = ATG_AP_2_CIS: Attagene CIS-FACTORIAL HepG2 Assay for human Activator Protein 2 (AP-2) (AID 2282932); conditions: HepG2 AP-2 cis-reporter, Attagene transcription factor profiling; actives raise or lower the signal
Method in brief: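 Bidirectional curve fitting against DMSO was applied to reporter mRNA signals from HepG2 cells 24 h after dosing. Cis-promoter reporter units, transiently transfected, were read by RT-PCR plus capillary electrophoresis.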

[5] = ATG_BRE_CIS: Attagene CIS-FACTORIAL HepG2 Assay for human Bone Morphogenetic Protein (BMP) Response Element (BRE) (AID 2282933); conditions: HepG2 BMP response element reporter, Attagene transcription factor profiling; actives raise or lower the signal
Method in brief: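 Transient MRTU transfection of human HepG2 liver cells; 24 h compound treatment; total RNA isolated, reverse-transcribed, PCR-amplified, 6-FAM labelled, HpaI-cut, capillary electrophoresis. DMSO = negative control/baseline, bidirectional fit.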

[6] = biological target: Retinoic acid receptor alpha (Homo sapiens) (UniProt P10276); test: ATG_DR5_RAR_CIS: Attagene CIS-FACTORIAL HepG2 Assay for human Retinoic Acid Receptor Alpha (RARE), DR5 submotif (AID 2282934); conditions: HepG2 Attagene cis-factorial RARE DR5 reporter, mRNA; actives raise or lower the signal;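 on AC50: reporter responds to endogenous RAR alpha beta and gamma in HepG2 not RARA alone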
Chain of Retinoic acid receptor alpha (Homo sapiens) (P10276 whole entry, looked up): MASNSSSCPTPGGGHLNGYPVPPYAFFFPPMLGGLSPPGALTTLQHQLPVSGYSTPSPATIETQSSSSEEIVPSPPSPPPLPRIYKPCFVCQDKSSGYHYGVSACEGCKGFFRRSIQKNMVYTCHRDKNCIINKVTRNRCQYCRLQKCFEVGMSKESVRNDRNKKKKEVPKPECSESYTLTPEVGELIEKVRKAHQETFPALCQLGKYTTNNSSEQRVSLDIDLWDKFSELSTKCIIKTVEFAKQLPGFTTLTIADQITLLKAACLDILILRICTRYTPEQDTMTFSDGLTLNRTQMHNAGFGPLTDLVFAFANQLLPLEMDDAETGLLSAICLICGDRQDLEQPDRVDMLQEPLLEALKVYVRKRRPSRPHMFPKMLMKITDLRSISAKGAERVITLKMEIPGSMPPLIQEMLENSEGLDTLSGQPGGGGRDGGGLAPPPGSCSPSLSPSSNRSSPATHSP
Method in brief: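 Transfected HepG2 reporter cells are exposed to chemicals for 24 h. Then RNA is extracted and the DR5 element reporter transcript is measured by RT-PCR and capillary electrophoresis, with bidirectional curve fitting relative to DMSO.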

[7] = biological target: Transcription factor E2F1 (Homo sapiens) (UniProt Q01094); test: ATG_E2F_CIS: Attagene CIS-FACTORIAL HepG2 Assay for human E2F Transcription Factor 1 (AID 2282935); conditions: HepG2 Attagene cis-reporter, E2F reporter RNA transcripts; actives raise or lower the signal
Chain of Transcription factor E2F1 (Homo sapiens) (Q01094 whole entry, looked up): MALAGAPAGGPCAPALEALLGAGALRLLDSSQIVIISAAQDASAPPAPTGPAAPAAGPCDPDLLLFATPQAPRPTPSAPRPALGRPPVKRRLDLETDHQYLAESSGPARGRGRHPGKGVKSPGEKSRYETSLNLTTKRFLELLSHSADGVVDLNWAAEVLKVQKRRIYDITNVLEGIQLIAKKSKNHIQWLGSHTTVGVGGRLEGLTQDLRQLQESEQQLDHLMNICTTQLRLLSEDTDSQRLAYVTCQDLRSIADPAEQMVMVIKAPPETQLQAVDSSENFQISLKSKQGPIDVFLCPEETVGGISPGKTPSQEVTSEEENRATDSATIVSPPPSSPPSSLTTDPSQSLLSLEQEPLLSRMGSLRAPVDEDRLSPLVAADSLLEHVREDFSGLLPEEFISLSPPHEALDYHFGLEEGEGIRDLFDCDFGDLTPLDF
Method in brief: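 Multiplexed cis-reporter assay: HepG2, transient transfection, 24 h dosing, mRNA quantitation by labeled RT-PCR and CE.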

[8] = ATG_E_Box_CIS: Attagene CIS-FACTORIAL HepG2 Assay for human Enhancer Box (E-box) (AID 2282936); conditions: HepG2 E-box cis-reporter transcription, actives raise or lower the signal
Method in brief: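 Multiplexed CIS reporter system in transiently transfected HepG2 cells measures native transcription factor activity. Reporter RNA after 24 h exposure is profiled by RT-PCR-capillary electrophoresis.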

[9] = ATG_M_61_CIS: Attagene CIS-FACTORIAL HepG2 Assay for M61 Transcription Factor (Internal Marker) (AID 2282937); conditions: HepG2 Attagene CIS-FACTORIAL M61 internal marker reporter; actives raise or lower the signal
Method in brief: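 HepG2 cells transiently transfected with multiplexed cis-promoter reporter units reporting endogenous transcription factor activity, measured 24 h after dosing. Reporter mRNA quantified by RT-PCR and capillary electrophoresis; bidirectional fit against DMSO baseline.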

[10] = ATG_EGR_CIS: Attagene CIS-FACTORIAL HepG2 Assay for human Early Growth Response 1 (EGR1) (AID 2282938); conditions: HepG2 Attagene CIS-FACTORIAL EGR reporter mRNA; actives raise or lower the signal
Method in brief: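 HepG2 cells transiently transfected with cis-element-driven multiplexed reporter units, dosed for 24 h. EGR1-element reporter mRNA quantified by RT-PCR, 6-FAM labelling, HpaI digestion and capillary electrophoresis; bidirectional fit versus DMSO.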

[11] = ATG_M_19_CIS: Attagene CIS-FACTORIAL HepG2 Assay for M19 Transcription Factor (Internal Marker) (AID 2282939); conditions: HepG2 Attagene CIS-FACTORIAL M19 internal marker reporter; actives raise or lower the signal
Method in brief: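 Transfect HepG2 with MRTU reporter library → dose chemical, 24 h → isolate total RNA, reverse-transcribe with oligo(dT) → PCR, 6-FAM label, HpaI cut (2 h, 37 C) → capillary electrophoresis. Bidirectional fit vs DMSO.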

[12] = ATG_Ets_CIS: Attagene CIS-FACTORIAL HepG2 Assay for human Erythroblast Transformation Specific (ETS) (AID 2282941); conditions: HepG2 ETS cis-reporter transcription, actives raise or lower the signal
Method in brief: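 After transient cis-reporter transfection, HepG2 cells receive test chemical for 24 h. Reporter mRNA levels, measured by RT-PCR and capillary electrophoresis fluorescence, are analysed bidirectionally relative to the DMSO baseline.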

[13] = biological target: Hepatocyte nuclear factor 3-beta (Homo sapiens) (UniProt Q9Y261); test: ATG_FoxA2_CIS: Attagene CIS-FACTORIAL HepG2 Assay for human Forkhead box A2 (FOXA2) (AID 2282942); conditions: HepG2 cis-reporter transcription factor activity, 24 h; actives raise or lower the signal
Chain of Hepatocyte nuclear factor 3-beta (Homo sapiens) (Q9Y261 whole entry, looked up): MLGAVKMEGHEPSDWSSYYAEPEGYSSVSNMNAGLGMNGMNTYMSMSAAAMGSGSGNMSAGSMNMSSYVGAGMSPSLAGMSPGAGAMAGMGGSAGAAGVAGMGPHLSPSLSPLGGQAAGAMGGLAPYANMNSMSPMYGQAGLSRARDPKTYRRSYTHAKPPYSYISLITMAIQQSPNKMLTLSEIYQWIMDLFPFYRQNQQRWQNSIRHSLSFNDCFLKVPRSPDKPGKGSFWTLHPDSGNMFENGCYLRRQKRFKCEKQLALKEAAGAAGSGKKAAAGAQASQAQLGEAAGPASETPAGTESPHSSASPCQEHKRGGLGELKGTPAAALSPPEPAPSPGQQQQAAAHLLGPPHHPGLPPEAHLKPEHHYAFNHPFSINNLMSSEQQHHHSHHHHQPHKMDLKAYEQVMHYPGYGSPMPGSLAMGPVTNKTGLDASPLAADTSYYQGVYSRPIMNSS
Method in brief: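 HepG2 transiently transfected with a multiplexed cis-promoter reporter library read endogenous FOXA2 activity. After 24 h compound exposure, reporter mRNA was quantified by RT-PCR, HpaI digestion and capillary electrophoresis. Bidirectional fit against DMSO.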

[14] = ATG_FoxO_CIS: Attagene CIS-FACTORIAL HepG2 Assay for human Forkhead box O (FoxO) (AID 2282943); conditions: HepG2 Attagene cis-reporter, FoxO element, mRNA; actives raise or lower the signal
Method in brief: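 24 h chemical exposure, HepG2 with transient cis-MRTU transfection. RNA extraction, oligo(dT) RT, reporter-specific PCR, primer-extension labelling, HpaI digestion, CE fragment analysis; bidirectional fit, DMSO baseline.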

[15] = ATG_GATA_CIS: Attagene CIS-FACTORIAL HepG2 Assay for human GATA Binding Protein (AID 2282944); conditions: HepG2 GATA cis-element reporter, Attagene multiplex mRNA; actives raise or lower the signal
Method in brief: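 Transient MRTU transfection, HepG2, 24 h compound exposure. Total RNA → oligo(dT) RT → PCR → 6-FAM primer extension → HpaI cut → CE. Bidirectional fit vs DMSO.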

[16] = ATG_GLI_CIS: Attagene CIS-FACTORIAL HepG2 Assay for human Zinc Finger Protein GLI1 (AID 2282945); conditions: HepG2, Attagene cis-factorial reporter mRNA, GLI element; actives raise or lower the signal
Method in brief: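 HepG2 cells transiently transfected with cis-promoter multiplexed reporter units report endogenous transcription factor activity. After 24 h chemical exposure, reporter mRNA was quantified by RT-PCR, 6-FAM labelling, HpaI digestion and capillary electrophoresis, with bidirectional fitting against DMSO.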

[17] = ATG_AP_1_CIS: Attagene CIS-FACTORIAL HepG2 Assay for human Activator Protein 1 (AP-1) (AID 2282931); conditions: HepG2 Attagene cis-factorial AP-1 reporter mRNA; actives raise or lower the signal
Method in brief: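 HepG2 cells transiently transfected with cis-element-driven reporter transcription units, dosed for 24 hours. Reporter mRNA measured by RT-PCR, 6-FAM labelling, HpaI digestion and capillary electrophoresis. Bidirectional fitting against DMSO baseline.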

[18] = biological target: Aryl hydrocarbon receptor (Homo sapiens) (UniProt P35869); test: ATG_Ahr_CIS: Attagene CIS-FACTORIAL HepG2 Assay for human Aryl Hydrocarbon Receptor (Ahr) (AID 2282930); conditions: HepG2 AhR cis-factorial reporter transcription; actives raise or lower the signal
Chain of Aryl hydrocarbon receptor (Homo sapiens) (P35869 whole entry, looked up): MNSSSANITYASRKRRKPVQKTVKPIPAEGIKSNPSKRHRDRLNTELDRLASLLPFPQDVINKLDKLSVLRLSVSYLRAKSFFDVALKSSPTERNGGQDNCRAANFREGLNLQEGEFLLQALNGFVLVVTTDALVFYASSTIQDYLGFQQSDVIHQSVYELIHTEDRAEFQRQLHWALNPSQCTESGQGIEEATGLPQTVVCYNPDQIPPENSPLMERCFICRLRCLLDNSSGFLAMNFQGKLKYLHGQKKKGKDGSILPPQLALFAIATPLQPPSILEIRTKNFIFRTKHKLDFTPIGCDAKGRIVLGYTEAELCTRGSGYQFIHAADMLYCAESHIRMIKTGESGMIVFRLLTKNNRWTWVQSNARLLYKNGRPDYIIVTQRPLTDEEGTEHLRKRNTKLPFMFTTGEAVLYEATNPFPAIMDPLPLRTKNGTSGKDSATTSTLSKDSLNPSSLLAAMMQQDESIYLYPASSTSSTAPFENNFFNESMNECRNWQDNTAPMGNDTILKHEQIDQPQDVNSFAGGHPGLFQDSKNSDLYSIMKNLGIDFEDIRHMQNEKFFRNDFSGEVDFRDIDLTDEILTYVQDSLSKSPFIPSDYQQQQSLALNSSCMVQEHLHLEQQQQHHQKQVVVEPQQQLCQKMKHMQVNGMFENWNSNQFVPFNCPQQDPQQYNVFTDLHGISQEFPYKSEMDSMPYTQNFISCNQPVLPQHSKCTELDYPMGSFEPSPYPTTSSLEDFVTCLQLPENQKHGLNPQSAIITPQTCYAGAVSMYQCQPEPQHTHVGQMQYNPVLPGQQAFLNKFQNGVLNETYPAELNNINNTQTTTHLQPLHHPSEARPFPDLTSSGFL
Method in brief: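 Following 24 h of chemical dosing, transfected HepG2 liver cells with cis-driven reporter units were lysed for RNA; reporter mRNA was quantified via RT-PCR and capillary electrophoresis, and responses fitted bidirectionally from DMSO.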

[19] = ATG_ERE_CIS: Attagene CIS-FACTORIAL HepG2 Assay for Estrogen Response Element (ERE) (AID 2282940); conditions: HepG2 ERE cis-reporter, Attagene RNA transcript; actives raise or lower the signal
Method in brief: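 Transient MRTU transfection of human HepG2; cis-element promoters; 24 h dosing; total RNA → RT (oligo dT) → PCR → 6-FAM primer extension → HpaI digest → CE fluorescence. Bidirectional fit, DMSO baseline.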

Measured: AC50

C=C(C)C(=O)OCCOCCOCCOC(=O)C(=C)C
not listed: [17] | [18] | [19]
inactive: all other assays above

COc1ccc(OC)c(N=Nc2c(O)ccc3ccccc23)c1
not listed: [18] | [19]
inactive: all other assays above

Nc1c(Cl)cc(Cl)cc1[N+](=O)[O-]
active: [2] 69.1 µM | [8] 92 µM
not listed: [5] | [11] | [12]
inactive: all other assays above

COC(=O)c1ccc(OC)cc1
not listed: [19]
inactive: all other assays above

CCCC(C)=O
not listed: [19]
inactive: all other assays above

CC(C)CCCCCCCCCCCCCCC(=O)O
active: [6] 54.2 µM
not listed: [7] | [11] | [17] | [19]
inactive: all other assays above

Cc1cccc(Nc2ccccc2)c1
active: [3] 67.5 µM | [17] 139 µM | [10] 73.8 µM | [12] 154 µM
not listed: [15] | [19]
inactive: all other assays above
